In experiment [1] the target is Voltage-gated inwardly rectifying potassium channel KCNH2 (Homo sapiens) (UniProt Q12809). In words: qHTS Assay for Small Molecule Inhibitors of the Human hERG Channel Activity (AID 588834).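 Also: lower thallium flux fluorescence means stronger hERG block; nearly all actives have a fitted effect of over 50% in size.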 Also: potency is read from the fitted curve at half-maximal effect. In outline: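 Cells were infected with hERG-BacMam virus for 4 hrs at room temperature, grown overnight, then seeded at 2000/well. After dye loading and roughly 10 min compound treatment, thallium influx was triggered and fluorescence recorded.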
Chain of Voltage-gated inwardly rectifying potassium channel KCNH2 (Homo sapiens) (Q12809 whole entry, looked up): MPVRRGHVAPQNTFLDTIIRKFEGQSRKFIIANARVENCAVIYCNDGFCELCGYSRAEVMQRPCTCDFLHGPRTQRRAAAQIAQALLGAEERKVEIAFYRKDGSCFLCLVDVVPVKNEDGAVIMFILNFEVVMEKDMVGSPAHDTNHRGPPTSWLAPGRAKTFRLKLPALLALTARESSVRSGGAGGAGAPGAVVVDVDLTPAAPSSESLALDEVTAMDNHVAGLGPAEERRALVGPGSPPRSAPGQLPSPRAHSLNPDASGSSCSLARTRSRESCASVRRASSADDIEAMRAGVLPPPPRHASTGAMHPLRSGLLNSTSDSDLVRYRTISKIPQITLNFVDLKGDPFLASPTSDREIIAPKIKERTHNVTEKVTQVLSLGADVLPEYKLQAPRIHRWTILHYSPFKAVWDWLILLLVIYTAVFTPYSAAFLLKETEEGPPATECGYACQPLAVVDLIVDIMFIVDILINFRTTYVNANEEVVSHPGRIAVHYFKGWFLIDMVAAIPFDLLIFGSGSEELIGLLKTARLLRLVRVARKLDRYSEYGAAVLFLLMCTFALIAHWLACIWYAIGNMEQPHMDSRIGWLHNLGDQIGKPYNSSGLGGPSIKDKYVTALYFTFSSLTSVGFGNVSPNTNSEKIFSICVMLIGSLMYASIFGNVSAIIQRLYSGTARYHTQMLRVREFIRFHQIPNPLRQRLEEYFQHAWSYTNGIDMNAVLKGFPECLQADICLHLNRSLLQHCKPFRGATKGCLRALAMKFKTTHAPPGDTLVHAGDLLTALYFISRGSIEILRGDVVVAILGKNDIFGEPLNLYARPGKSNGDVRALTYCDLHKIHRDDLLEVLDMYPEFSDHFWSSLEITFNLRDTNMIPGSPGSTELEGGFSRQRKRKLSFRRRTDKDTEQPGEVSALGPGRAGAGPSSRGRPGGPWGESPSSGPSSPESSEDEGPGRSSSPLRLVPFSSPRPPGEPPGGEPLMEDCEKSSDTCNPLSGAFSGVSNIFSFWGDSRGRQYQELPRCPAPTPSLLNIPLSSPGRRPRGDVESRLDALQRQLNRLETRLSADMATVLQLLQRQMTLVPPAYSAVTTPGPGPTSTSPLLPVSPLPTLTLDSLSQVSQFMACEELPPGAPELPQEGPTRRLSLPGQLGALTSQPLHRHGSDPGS

Experiment [2] addresses Luciferin 4-monooxygenase (Photinus pyralis) (UniProt P08659). In words: Biochemical firefly luciferase enzyme assay for NPC (AID 624030).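 Also: purified P. pyralis luciferase at 10 nM with luciferin and ATP substrate; series mostly up to about 59 µM; 0% = DMSO and -100% = full luciferase inhibition by PTC124 control; nearly all actives have a fitted effect of over 70% in size.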 In a few lines: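 Purified P. pyralis luciferase at 10 nM in 50 mM Tris Acetate (final), luminescence read within 5 minutes of enzyme addition to compounds. Activity normalised to PTC124 versus DMSO; concentration-response curves classed by r2, magnitude and activity.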

Experiment [3] is described as follows: S16 Schwann cell viability assay (CellTiter-Glo assay) (AID 624031). Also: nearly all actives have a fitted effect of over 70% in size. Also: potency is read from the fitted curve at half-maximal effect. In outline: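 This viability control uses native rat S16 Schwann cells grown in DMEM plus 10% FBS. After a 24 h compound treatment at 37 °C, CellTiter-Glo luminescence reports ATP content, scaled against DMSO-treated and cell-free wells.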
Experiment [4] is described as follows: S16 Schwann cell PMP22 intronic element firefly luciferase assay (AID 624032). Also: nearly all actives have a fitted effect of over 30% in size. Also: potency is read from the fitted curve at half-maximal effect. In a few lines: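 Rat S16 Schwann cells stably carrying firefly luciferase driven by a PMP22 intronic element, in 10% FBS, treated 24 h at 37 C. ONE-Glo luminescence normalized to PTC124 control and DMSO (0%); curves classed by r2, magnitude and activity.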
A short description of experiment [5]: S16 Schwann cell PMP22 intronic element beta-lactamase assay (AID 624044; calls by dose curve; also: nearly all actives have a fitted effect of over 15% in size; also: potency is read from the fitted curve at half-maximal effect). In a few lines: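 Beta-lactamase reporter under a PMP22 intronic regulatory element in stable S16 rat Schwann cells; 24 h compound exposure. 460 nm blue signal normalized between DMSO (0%) and potassium clavulanate, with 535 nm FRET tracking viability; curves classed by r2 and response.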

Experiment [6] concerns the target Glutaminase kidney isoform, mitochondrial (Homo sapiens) (UniProt O94925). In words: qHTS for Inhibitors of Glutaminase (GLS): LOPAC Validation (AID 624146).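 Also: glutamate product detected by oxidase and peroxidase coupled Amplex red fluorescence gain; series mostly up to about 46 µM; % is scaled to controls: 0 for no effect and ±100 for the full control effect; nearly all actives have a fitted effect of over 60% in size.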 In outline: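 hKGA in 45 mM KH2PO4 pH 8.2, 0.02% Tween-20 with pin-transferred compounds; 1 mM L-glutamine (stock) plus glutamate oxidase/HRP/Amplex Red coupling added. Fluorescence read initially and after 30 min at RT.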

Experiment [7] deals with Glucagon-like peptide 1 receptor (Homo sapiens) (UniProt P43220). In words: qHTS of GLP-1 Receptor Agonists: LOPAC Validation (AID 624148).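 Also: 0% is about no effect; higher luminescence signal means agonism.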 In outline: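 HEK293 cells stably co-expressing GLP-1R and a cAMP-responsive luciferase reporter, plated 12 hours before compound, then incubated 4-6 hr at 37 deg C. Luminescence read 12 min after detection reagent.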
Chain of Glucagon-like peptide 1 receptor (Homo sapiens) (P43220 whole entry, looked up): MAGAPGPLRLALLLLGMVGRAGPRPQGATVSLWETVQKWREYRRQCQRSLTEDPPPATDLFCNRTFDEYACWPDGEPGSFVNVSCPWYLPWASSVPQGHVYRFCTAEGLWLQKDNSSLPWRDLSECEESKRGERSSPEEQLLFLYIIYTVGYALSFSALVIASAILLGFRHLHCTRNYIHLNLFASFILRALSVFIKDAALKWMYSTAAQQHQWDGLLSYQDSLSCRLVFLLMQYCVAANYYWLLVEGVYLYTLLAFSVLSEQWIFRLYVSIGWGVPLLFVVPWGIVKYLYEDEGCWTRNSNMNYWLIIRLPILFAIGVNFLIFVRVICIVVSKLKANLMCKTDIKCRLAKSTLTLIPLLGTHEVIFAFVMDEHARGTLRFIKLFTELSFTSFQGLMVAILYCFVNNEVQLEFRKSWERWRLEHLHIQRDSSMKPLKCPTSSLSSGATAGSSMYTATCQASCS
The nature of experiment [8]: qHTS of Nrf2 Activators: LOPAC Validation (AID 624149). Also: 0% is about no effect. In a few lines:
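AREc32_Fluc cells, 1000/well, OPTI-MEM + 5% FBS, o/n 37 deg C 5% CO2; compound pin-transfer, 24 hr 37 deg C; Steady-Glo 30 min RT, luminescence read.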

The nature of experiment [9]: HTS Assay for Allosteric Antagonists of the Human D2 Dopamine Receptor: Hit Validation in HTRF (AID 624455). Also: % is scaled to controls: 0 for no effect and ±100 for the full control effect. In a few lines: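 HTRF read-out; cells stably expressing D1 receptor; hits scored for inhibition of D1-mediated response. Primary screen: calcium flux, force-coupled inducible Hek293 Trex D2 line, antagonism vs EC80 dopamine.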
Experiment [10] concerns the target Peroxisome proliferator-activated receptor gamma (Homo sapiens) (UniProt P37231). In words: qHTS assay for small molecule agonists of peroxisome proliferator-activated receptor gamma signaling (AID 588536; active = well fitted curve in the direction sought with a large enough effect in the signal ratio, with a control signal flat, not every such curve was filed as active; the % refers to the signal ratio;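 also: 0% = DMSO basal wells and 100% = rosiglitazone at 2 µM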). In outline: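 Cells were plated and held 6–6.5 h at 37 C, then compounds were added as a titration series. After a further 16 h, CCF4 dye was loaded for 2 h at room temperature and emission at 460/530 nm recorded.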

Experiment [11] shares this target. In words: qHTS assay for small molecule antagonists of peroxisome proliferator-activated receptor gamma signaling (AID 588537; active = well fitted inhibition curve with a large enough effect in the signal ratio, with a control signal flat, not every such curve was filed as active; the % refers to the signal ratio;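 also: reporter cells co-stimulated with 50 nM rosiglitazone agonist during compound treatment; % of control where 0% means no effect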). In a few lines: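 Read-out: CCF4 fluorescence (ex 405, em 460/530 nm) after 2 h at RT. Cells were HEK293 carrying a UAS-bla reporter and treated 16 h at 37 C with compound plus rosiglitazone (50 nM final). Normalized to rosiglitazone and DMSO.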

The nature of experiment [12]: qHTS assay for small molecule agonists of retinoid X receptor alpha signaling (AID 588544; calls by dose curve). The conditions noted are these: HEK293T RXRa-UAS-bla, beta-lactamase reporter, 18 h; 530 nm emission.
Experiment [13] concerns the target Retinoic acid receptor RXR-alpha (Homo sapiens) (UniProt P19793). Described as above.
Experiment [14] has as its target Thyroid hormone receptor beta (Homo sapiens) (UniProt P10828). In words: qHTS assay for small molecule agonists of thyroid hormone receptor beta signaling (AID 588545; calls by dose curve). In outline:
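Agonist-mode beta-lactamase reporter assay, HEK 293 cells, 2% charcoal/dextran FBS; cells plated 4 hrs, compound 18 hrs at 37 C, CCF4 2 hrs RT. Normalized to 10 nM T3 (100%) and DMSO (0%); Hill fit gives EC50, efficacy.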

The nature of experiment [15]: qHTS assay for small molecule antagonists of retinoid X receptor alpha signaling (AID 588546; active = well fitted inhibition curve with a large enough effect in the signal ratio, with a control signal flat, not every such curve was filed as active; the % refers to the signal ratio;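 also: cells stimulated with 9-cis-retinoic acid as agonist; % is scaled to controls: 0 for no effect and ±100 for the full control effect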). As to conditions: HEK293T RXRa-UAS-bla, beta-lactamase ratio, antagonist mode; measured here: W530 green channel, cytotoxicity proxy. In a few lines: (§1)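 Beta-lactamase reporter inhibition, read as CCF4 fluorescence ratio (ex 405, em 460/530 nm) after 2 h at RT. HEK293T UAS-bla cells, 2500/well, were stimulated with 9-cis-RA at 500 or 100 nM final alongside test compound for 18 h at 37 C.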

Experiment [16] deals with Retinoic acid receptor RXR-alpha (Homo sapiens) (UniProt P19793). Described as above. The conditions noted are these: HEK293T RXRa-UAS-bla, beta-lactamase ratio, antagonist mode. In outline: as §1
Chain of Retinoic acid receptor RXR-alpha (Homo sapiens) (P19793 whole entry, looked up): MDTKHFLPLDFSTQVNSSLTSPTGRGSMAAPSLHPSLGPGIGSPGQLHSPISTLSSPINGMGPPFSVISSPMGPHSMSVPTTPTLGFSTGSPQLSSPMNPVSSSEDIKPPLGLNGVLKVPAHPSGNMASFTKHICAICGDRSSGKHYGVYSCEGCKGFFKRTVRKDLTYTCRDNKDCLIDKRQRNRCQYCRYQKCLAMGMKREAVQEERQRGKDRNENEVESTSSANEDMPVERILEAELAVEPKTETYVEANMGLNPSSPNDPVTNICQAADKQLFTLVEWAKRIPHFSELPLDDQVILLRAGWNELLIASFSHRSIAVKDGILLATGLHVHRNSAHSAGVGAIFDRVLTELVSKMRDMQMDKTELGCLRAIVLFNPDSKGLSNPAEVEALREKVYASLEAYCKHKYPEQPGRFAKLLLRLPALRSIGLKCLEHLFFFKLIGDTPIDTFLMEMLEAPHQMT
In experiment [17] the target is Thyroid hormone receptor beta (Homo sapiens) (UniProt P10828). In words: qHTS assay for small molecule antagonists of thyroid hormone receptor beta signaling (AID 588547; active = well fitted inhibition curve with a large enough effect in the signal ratio, with a control signal flat, not every such curve was filed as active; the % refers to the signal ratio;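 also: cells stimulated with 0.4 nM T3 agonist during compound exposure; series mostly up to about 77 µM; % is scaled to controls: 0 for no effect and ±100 for the full control effect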). The conditions noted are these: TR-UAS-bla HEK293, beta-lactamase ratio, antagonist mode, 18 h. In a few lines: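 TR-UAS-bla GripTite HEK293 cells in 2% charcoal/dextran FBS medium; compounds 0.59 nM to 92 uM with T3 at 0.4nM final, 18 h at 37 C. Beta-lactamase read by CCF4 fluorescence (460/530 nm); Hill fits gave IC50 and efficacy.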
Chain of Thyroid hormone receptor beta (Homo sapiens) (P10828 whole entry, looked up): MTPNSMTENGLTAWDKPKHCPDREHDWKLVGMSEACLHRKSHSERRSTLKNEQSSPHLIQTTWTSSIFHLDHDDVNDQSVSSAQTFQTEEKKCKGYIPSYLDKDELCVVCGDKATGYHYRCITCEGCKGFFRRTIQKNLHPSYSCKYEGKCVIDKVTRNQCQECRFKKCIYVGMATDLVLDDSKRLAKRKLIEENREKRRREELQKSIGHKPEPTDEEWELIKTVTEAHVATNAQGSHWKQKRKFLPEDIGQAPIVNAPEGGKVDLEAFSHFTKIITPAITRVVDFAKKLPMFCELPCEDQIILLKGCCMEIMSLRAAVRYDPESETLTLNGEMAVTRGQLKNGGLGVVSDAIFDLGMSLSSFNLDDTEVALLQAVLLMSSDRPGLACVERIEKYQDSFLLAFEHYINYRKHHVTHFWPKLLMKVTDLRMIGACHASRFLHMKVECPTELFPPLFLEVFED

Experiment [18] is described as follows: qHTS of Trypanosoma Brucei Inhibitors: LOPAC Validation (AID 624147). Also: 0% is about no effect. In outline: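 Screened from lowest to highest concentration, compounds were pinned into TbPYK/substrate mixtures, and ADP (130 uM final) was added. Plates sat at room temperature for 45 min prior to Kinase-Glo Plus detection by luminescence.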
Experiment [19] deals with Vitamin D3 receptor (Homo sapiens) (UniProt P11473). In words: qHTS assay for small molecule antagonists of vitamin D receptor signaling (AID 588541; calls by dose curve;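 also: receptor activated by calcitriol during compound treatment; series mostly up to about 77 µM; % is scaled to controls: 0 for no effect and ±100 for the full control effect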). In a few lines: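 VDR-UAS-bla HEK293T cells in 2% charcoal-stripped FBS were stimulated with 1-alpha,25-dihydroxyvitamin D3 (3 nM final) plus compound for 16 h at 37 C. The beta-lactamase CCF4 readout was normalized to 50 nM agonist and DMSO, and Hill fits gave IC50.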
Chain of Vitamin D3 receptor (Homo sapiens) (P11473 whole entry, looked up): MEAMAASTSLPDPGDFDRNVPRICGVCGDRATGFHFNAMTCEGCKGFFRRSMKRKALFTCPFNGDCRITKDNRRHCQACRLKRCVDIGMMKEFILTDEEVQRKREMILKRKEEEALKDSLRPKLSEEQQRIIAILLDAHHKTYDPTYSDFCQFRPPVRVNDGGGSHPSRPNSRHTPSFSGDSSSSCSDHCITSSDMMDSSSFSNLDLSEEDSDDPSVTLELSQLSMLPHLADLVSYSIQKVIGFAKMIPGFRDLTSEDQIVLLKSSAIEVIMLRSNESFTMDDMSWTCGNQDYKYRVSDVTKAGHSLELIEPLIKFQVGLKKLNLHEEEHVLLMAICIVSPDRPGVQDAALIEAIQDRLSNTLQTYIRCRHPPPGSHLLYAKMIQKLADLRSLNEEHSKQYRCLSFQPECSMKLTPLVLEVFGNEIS

Experiment [20] has the same target. In words: qHTS assay for small molecule agonists of vitamin D receptor signaling (AID 588543; calls by dose curve;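 also: 0% = DMSO basal and 100% = reference agonist control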). In a few lines:
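qHTS in agonist mode: compound titrations stimulate a VDR-driven β-lactamase reporter in HEK293T cells over 16 h at 37 °C. Response normalized to 50 nM 1α,25-dihydroxyvitamin D3 = 100%, DMSO = 0%; Hill fitting gives EC50 and maximal response.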

SMILES strings stand for the structures. “And” between values parts separate entries of the source, which are not always exact repeats. Equal values may be shown once. Results filed as inconclusive are left out. The source made the active and inactive calls. Unless noted, calls follow the shape of the dose curve; as a rule, active = well fitted curve in the direction sought with a large enough effect; inconclusive = small, poorly fitted or top-dose-only effect, or another doubt; inactive = no such curve, though single readings can be large; an effect the other way counts as inactive or inconclusive.

The values below come from PubChem BioAssay (NCATS).

Chain of Peroxisome proliferator-activated receptor gamma (Homo sapiens) (P37231 whole entry, looked up): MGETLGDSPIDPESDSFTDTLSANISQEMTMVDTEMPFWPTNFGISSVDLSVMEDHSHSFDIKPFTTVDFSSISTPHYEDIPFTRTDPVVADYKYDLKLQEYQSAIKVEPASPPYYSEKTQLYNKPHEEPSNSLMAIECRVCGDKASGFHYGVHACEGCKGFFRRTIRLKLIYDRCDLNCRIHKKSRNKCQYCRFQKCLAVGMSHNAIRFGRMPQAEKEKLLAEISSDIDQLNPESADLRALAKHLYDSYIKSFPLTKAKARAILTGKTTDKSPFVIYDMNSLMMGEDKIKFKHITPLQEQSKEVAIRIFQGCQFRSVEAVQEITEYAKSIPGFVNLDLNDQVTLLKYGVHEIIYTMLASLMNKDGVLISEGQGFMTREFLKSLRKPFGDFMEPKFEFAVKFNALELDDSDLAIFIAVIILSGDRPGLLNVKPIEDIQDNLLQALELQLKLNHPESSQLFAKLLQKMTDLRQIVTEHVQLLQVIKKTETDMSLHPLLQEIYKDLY
Chain of Glutaminase kidney isoform, mitochondrial (Homo sapiens) (O94925 whole entry, looked up, canonical isoform): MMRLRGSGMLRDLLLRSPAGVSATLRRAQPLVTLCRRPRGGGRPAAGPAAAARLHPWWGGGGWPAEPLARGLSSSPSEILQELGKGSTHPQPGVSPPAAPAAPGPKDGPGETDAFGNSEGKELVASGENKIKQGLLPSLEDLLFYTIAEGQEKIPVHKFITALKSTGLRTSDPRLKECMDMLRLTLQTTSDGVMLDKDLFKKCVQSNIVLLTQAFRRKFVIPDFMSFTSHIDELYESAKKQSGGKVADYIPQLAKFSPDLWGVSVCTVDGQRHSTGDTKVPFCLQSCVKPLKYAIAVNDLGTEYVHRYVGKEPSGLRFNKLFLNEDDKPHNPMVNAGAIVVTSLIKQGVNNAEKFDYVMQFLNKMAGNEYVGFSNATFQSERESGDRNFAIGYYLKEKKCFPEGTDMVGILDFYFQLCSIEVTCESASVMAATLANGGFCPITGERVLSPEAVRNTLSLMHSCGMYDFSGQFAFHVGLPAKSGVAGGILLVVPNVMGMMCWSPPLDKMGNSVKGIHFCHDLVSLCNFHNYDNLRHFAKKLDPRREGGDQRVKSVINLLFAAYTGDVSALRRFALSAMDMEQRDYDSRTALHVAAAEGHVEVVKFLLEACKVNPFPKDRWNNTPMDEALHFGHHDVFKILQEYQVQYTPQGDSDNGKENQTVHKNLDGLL
Chain of Luciferin 4-monooxygenase (Photinus pyralis) (P08659 whole entry, looked up): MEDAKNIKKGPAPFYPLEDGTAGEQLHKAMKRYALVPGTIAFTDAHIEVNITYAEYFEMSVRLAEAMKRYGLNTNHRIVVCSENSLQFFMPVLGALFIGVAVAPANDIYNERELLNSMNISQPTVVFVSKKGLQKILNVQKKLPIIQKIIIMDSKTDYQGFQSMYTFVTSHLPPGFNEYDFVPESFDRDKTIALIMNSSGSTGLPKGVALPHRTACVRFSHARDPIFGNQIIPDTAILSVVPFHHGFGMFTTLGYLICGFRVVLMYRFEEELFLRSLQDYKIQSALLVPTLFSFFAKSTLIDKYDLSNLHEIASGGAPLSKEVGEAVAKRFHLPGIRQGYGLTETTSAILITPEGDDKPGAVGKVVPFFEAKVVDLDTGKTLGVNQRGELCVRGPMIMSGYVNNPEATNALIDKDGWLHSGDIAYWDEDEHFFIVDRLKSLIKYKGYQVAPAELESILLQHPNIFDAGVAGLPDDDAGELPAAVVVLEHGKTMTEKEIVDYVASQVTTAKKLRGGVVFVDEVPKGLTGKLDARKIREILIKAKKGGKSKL

Take `CC(N=C(NC#N)Nc1ccncc1)C(C)(C)C` (centres undefined): the Potency result in [1], in experiment [2], in [3], in experiment [4], in [5] and in [6] was “inactive” each time. The Potency result in experiment [9] is “inactive”. The outcome in [7] and in [8] was inactive.

As for `NC(=O)N1c2ccccc2C=Cc2ccccc21`, the outcome in experiment [10], in [11], in experiment [13], in experiment [18], in experiment [7] and in experiment [8] was inactive. The max response was -3.76% and -20.7% in experiment [12]; -1.27% and -13.7% in [15]; 2.96% (inactive) and -0.41% (inactive) in [16]. Further, the Potency result in [14], in [1], in [2], in [3], in experiment [4] and in experiment [6] was “inactive” each time. For the same compound, the Potency result in experiment [9] was “inactive”. For the same compound, the activity change % (negative = inhibition) in experiment [17] is 8.17% (inactive).

For the compound `O=C(O)CCCCCCCC(=O)O`, the compound was called inactive in experiment [10], in experiment [11], in [19], in experiment [20], in experiment [13] and in [18]. Moreover, the result in [7] and in [8] was inactive. The max response in [12] was -21.3%; in [15], -5.98%; in [16], 0.796% (inactive). The Potency result in experiment [14], in experiment [1], in experiment [2], in experiment [3], in experiment [4] and in experiment [5] was “inactive” in each case. Besides, the Potency entry in experiment [6] and in [9] was “inactive” each time. In experiment [17], the activity change % (negative = inhibition) is -5.44% (inactive).

On to `O=c1[nH]c(=O)n([C@H]2C[C@H](O)[C@@H](CO)O2)cc1Br`, for which the call in experiment [10], in experiment [19], in [20], in [13], in experiment [18] and in [7] was inactive. For the same compound, the result in experiment [8] was inactive. The max response was 16.6% in [12], 11.1% in experiment [15] and 7.58% (inactive) in experiment [16]. Besides, the Potency entry in [14], in experiment [1], in [2], in experiment [3], in experiment [6] and in [9] was “inactive” each time. Besides, the activity change % (negative = inhibition) in experiment [17] was 7.23% (inactive). The Potency in [5] is 7.94 µM (active).

For `Cc1cc(C)c(/C=C2\C(=O)Nc3ccccc32)[nH]1`, the Potency in experiment [1] is 25.1 µM (active) and 7.94 µM (active). For the same compound, the Potency result in experiment [2], in [3], in experiment [4], in [5], in experiment [6] and in experiment [9] was “inactive” in each case. The call in [18] and in experiment [8] was inactive.

As to `CCN(CC)CCCN(c1ccccc1)C1Cc2ccccc2C1`, the Potency in [1] is 794 nM (active); in experiment [3], 14.4 µM (active); in [4] it was 16.1 µM (active). For the same compound, the Potency result in experiment [2], in experiment [6] and in experiment [9] was “inactive” each time. Further, the outcome in experiment [18], in experiment [7] and in experiment [8] was inactive.

On to `CNCCC(Oc1ccccc1OC)c1ccccc1` (centres undefined), for which the Potency in [1] is 12.6 µM (active) and 6.31 µM (active). Further, the Potency entry in [2], in [3], in experiment [4], in experiment [5], in experiment [6] and in experiment [9] was “inactive” throughout. The result in experiment [18] and in experiment [7] was inactive.

As for `CC(C)(Oc1ccc(CCNC(=O)c2ccc(Cl)cc2)cc1)C(=O)O`, the call in [11], in [19], in experiment [20], in [13], in [18] and in [7] was inactive. Moreover, the outcome in experiment [8] was inactive. For the same compound, the max response is 19.7% in [12], 1.78% in experiment [15] and -3.89% (inactive) in [16]. Also, the Potency result in experiment [14], in experiment [1], in [2], in [3], in [4] and in experiment [6] was “inactive” in each case. Further, the Potency entry in [9] is “inactive”. For the same compound, the activity change % (negative = inhibition) in experiment [17] was 12.2% (inactive).
